For 36 compounds, composite z-score results are on record in PubChem BioAssay.

This experiment concerns XIP peptide (Xip251-270). Nature of the experiment: compounds binding XIP fragment 251-270 – biochemical, small-molecule microarray, fluorescence 635/667 nm, 0.5 µg/mL protein, primary screen (AID 1183). The settings on record: fluorescence 635 nm, higher = more signal.
Consider `C[C@H]1CC[C@H]2C(=O)N[C@H](Cc3ccccc3)C(=O)N2[C@@H]1c1ccccc1`, for which the composite z-score is 0.647. With `COc1ccc(COC(=O)NN=C2C[C@@H](O)[C@@H](O)[C@@H]3[C@@H]4C(=O)N(C[C@@H]5CCCO5)C(=O)[C@@H]4CC[C@H]23)cc1` the figure was -0.239; with `OC[C@H]1O[C@H](C#Cc2ccccc2)C=C[C@@H]1O`, -0.105.

`O=C1C=C[C@@H](O)[C@@H]2[C@@H]3C(=O)N(c4cccc(Oc5ccccc5)c4)C(=O)[C@@H]3CC[C@@H]12`: the composite z-score is 0.528. `O=C1CCCC=C1C(O)COCc1ccccc1` (stereo unspecified): the composite z-score turned out to be 0.269. With `CCN1C(=O)[C@H]2[C@H]3[C@H](O)[C@H](O)CC(=NO[C@H](C)c4cn([C@H](CO)Cc5ccccc5)nn4)[C@@H]3CC[C@H]2C1=O` the figure was 0.722. With `COc1ccc(O[C@H]2C=C[C@@H](c3ccccc3)O[C@@H]2CON=C2c3cc(OC)ccc3O[C@H](c3cccc(OC)c3)[C@H]2O)cc1` the figure was -0.338; with `CCOC(=O)CCN1C(=O)[C@H]2[C@@H]3C(=CC[C@H]2C1=O)C(=O)[C@H]1O[C@H]1[C@H]3O`, -0.465. With `CC(C)=CCCC(C)=CCON=C1C[C@@H](O)[C@@H](O)[C@@H]2[C@@H]3C(=O)N(Cc4ccc5c(c4)OCO5)C(=O)[C@@H]3CC[C@H]12` the figure was 0.17. For the compound `C=CC[C@@H]1C=C[C@H](ON=C(C)CCN2CCCCc3nc(C)c(C)cc32)[C@@H](CO)O1`, the composite z-score is 0.143.

As to `CON=C(C)CCN1CCCCc2nc(C)c(C)cc21`, the composite z-score came to 0.49.

In the case of `COc1ccc(COC(=O)NN=C2C[C@@H](O)[C@@H](O)[C@@H]3[C@@H]4C(=O)N(c5cccc(Oc6ccccc6)c5)C(=O)[C@@H]4CC[C@H]23)cc1`, the composite z-score was -0.255. For `COCCNC(=O)OCC1CCCC2(CC(OC(=O)NCc3cccc4ccccc34)CC(CCC(=O)N[C@@H](C)C(=O)OC)O2)O1` (stereo partly specified), the composite z-score stood at 0.588. On to `CCOC(=O)[C@H](CC(C)C)NC(=O)CCC1CC(OC(=O)NCc2ccc3c(c2)OCO3)CC2(CCCC(COC(=O)NCCc3ccc(Cl)cc3)O2)O1` (stereo partly specified), for which the composite z-score turned out to be 0.137. With `CC(C)CON=C1C[C@@H](O)[C@@H](O)[C@@H]2[C@@H]3C(=O)N(Cc4ccc5c(c4)OCO5)C(=O)[C@@H]3CC[C@@H]12` the figure was -0.266; with `CC(C)=CCCC(C)=CCON=C1C[C@@H](O)[C@@H](O)[C@@H]2[C@@H]3C(=O)N(Cc4ccc5c(c4)OCO5)C(=O)[C@@H]3CC[C@@H]12`, 0.245; with `Cc1cc2c(nc1C)CCCCN2CC(O)CN1CCCc2nc(-c3ccc(Br)cc3)ccc21` (stereo unspecified), 0.0985. In the case of `COc1ccc(OC[C@@H]2CC3[C@@H](c4ccc(Br)cc4)[C@H](C)CC[C@H]3C(=O)O2)cc1` (stereo partly specified) it was 0.659. In the case of `CCN1C(=O)[C@H]2[C@H]3[C@H](O)[C@H](O)CC(=NO[C@@H]4O[C@H](COC(C)=O)[C@@H](OC(C)=O)[C@H](OC(C)=O)[C@H]4OC(C)=O)[C@@H]3CC[C@H]2C1=O` it was -0.191.

For `COc1ccc(O[C@H]2C=C[C@@H](c3ccccc3)O[C@@H]2COC(=O)NCc2cccc3ccccc23)cc1`, the composite z-score stood at 0.143. With `CCN1C(=O)[C@H]2[C@H]3[C@H](O)[C@H](O)CC(=NOC[C@@H](O)COCc4ccco4)[C@H]3CC[C@H]2C1=O` the figure was 0.505; with `CCOC(=O)CCN1C(=O)[C@H]2[C@H]3[C@H](O)[C@H](O)CC(=NO[C@@H]4O[C@H](CO)[C@@H](O)[C@H](O)[C@H]4O)[C@H]3CC[C@H]2C1=O`, 0.405. In the case of `CO[C@H]1COC(=O)CC=C[C@@H](C)COC(=O)[C@H]2CCCN2C(=O)CC=C[C@H]1C` it was 0.286; in that of `CCCC[C@H]1CN2[C@@H](CC[C@@H](C)[C@@H]2c2ccc(Br)cc2)C(=O)O1`, 0.476. With `CCOC(=O)CCN1C(=O)[C@H]2[C@H]3[C@H](O)[C@H](O)CC(=NOCC=C(C)CCC=C(C)C)[C@@H]3CC[C@H]2C1=O` the figure was 0.613; with `CCN1C(=O)[C@H]2[C@H]3[C@H](O)[C@H](O)CC(=NOCC[C@@H]4C=C[C@H](OC(C)=O)[C@@H](COC(C)=O)O4)[C@@H]3CC[C@H]2C1=O`, 0.529. As to `CCOC(=O)CCN1C(=O)[C@H]2[C@H]3[C@H](O)[C@H](O)CC(=NO[C@@H]4O[C@H](CO)[C@@H](O)[C@H](O)[C@H]4O)[C@@H]3CC[C@H]2C1=O`, the composite z-score is 0.632. In the case of `CCOC(=O)[C@H](CC(C)C)NC(=O)CCC1CC(OC(=O)NCCc2ccc(F)cc2)CC2(CCCC(COC(=O)NCCOC)O2)O1` (stereo partly specified) it was 0.39; in that of `C[C@@H](c1ccccc1)N1C(=O)[C@H]2[C@H]3[C@H](O)[C@H](O)CC(=NOC[C@@H](O)COCc4ccco4)[C@H]3CC[C@H]2C1=O`, 0.316; in that of `CC(C)CN1CCc2nc(-c3ccccc3)c3c(c2C1)CO[C@@H](C)C3`, 0.687. In the case of `O=C1[C@H]2[C@H]3[C@H](O)[C@H](O)CC(=NOC[C@@H](O)COCc4ccco4)[C@@H]3CC[C@H]2C(=O)N1c1cccc(Oc2ccccc2)c1` it was -0.344; in that of `CO[C@@H](C1CCCCC1)[C@@H](C)[C@H](OCc1cccc(Br)c1)[C@@H](C)CO`, -0.0791; in that of `CCN1C(=O)[C@H]2[C@H]3[C@H](O)[C@H](O)CC(=NO[C@@H]4O[C@H](CO)[C@@H](O)[C@H](O)[C@H]4O)[C@H]3CC[C@H]2C1=O`, 0.263. In the case of `CCN1C(C)=C(C(=O)OC)[C@@H](c2ccccc2)N2C(=O)[C@](O)(C(=O)OC)CC(C(C)=O)=C12`, the composite z-score was -0.218. Consider `C#CCCCON=C1[C@H]2CCn3c(=O)n([C@@H](CC)c4ccccc4)c(=O)n3[C@H]2[C@H](O)[C@@H]2O[C@H]12`, for which the composite z-score was -0.226. Regarding `CCOC(=O)[C@H](Cc1ccccc1)NC(=O)CCC1CC(OC(=O)NCc2ccc3c(c2)OCO3)CC2(CCCC(COC(=O)NCCOC)O2)O1` (stereo partly specified), the composite z-score was found to be 0.515.
